About 14,000 (4.5%) of roughly 310,000 compounds showed an effect of 50% or more. Effects have a minus sign here. Only a selection was taken, and strong results are over-represented in it overall.
Molecular target: human ether-à-go-go-related gene (hERG) potassium channel (human, UniProt Q12809)
Experiment: primary screen, population patch clamp on CHO cells stably expressing hERG; higher = less effect of the substance
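Further: peak tail current of the secondary pulse compared with the same well before compound.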

human ether-à-go-go-related gene (hERG) potassium channel, sequence (Q12809 whole entry, looked up): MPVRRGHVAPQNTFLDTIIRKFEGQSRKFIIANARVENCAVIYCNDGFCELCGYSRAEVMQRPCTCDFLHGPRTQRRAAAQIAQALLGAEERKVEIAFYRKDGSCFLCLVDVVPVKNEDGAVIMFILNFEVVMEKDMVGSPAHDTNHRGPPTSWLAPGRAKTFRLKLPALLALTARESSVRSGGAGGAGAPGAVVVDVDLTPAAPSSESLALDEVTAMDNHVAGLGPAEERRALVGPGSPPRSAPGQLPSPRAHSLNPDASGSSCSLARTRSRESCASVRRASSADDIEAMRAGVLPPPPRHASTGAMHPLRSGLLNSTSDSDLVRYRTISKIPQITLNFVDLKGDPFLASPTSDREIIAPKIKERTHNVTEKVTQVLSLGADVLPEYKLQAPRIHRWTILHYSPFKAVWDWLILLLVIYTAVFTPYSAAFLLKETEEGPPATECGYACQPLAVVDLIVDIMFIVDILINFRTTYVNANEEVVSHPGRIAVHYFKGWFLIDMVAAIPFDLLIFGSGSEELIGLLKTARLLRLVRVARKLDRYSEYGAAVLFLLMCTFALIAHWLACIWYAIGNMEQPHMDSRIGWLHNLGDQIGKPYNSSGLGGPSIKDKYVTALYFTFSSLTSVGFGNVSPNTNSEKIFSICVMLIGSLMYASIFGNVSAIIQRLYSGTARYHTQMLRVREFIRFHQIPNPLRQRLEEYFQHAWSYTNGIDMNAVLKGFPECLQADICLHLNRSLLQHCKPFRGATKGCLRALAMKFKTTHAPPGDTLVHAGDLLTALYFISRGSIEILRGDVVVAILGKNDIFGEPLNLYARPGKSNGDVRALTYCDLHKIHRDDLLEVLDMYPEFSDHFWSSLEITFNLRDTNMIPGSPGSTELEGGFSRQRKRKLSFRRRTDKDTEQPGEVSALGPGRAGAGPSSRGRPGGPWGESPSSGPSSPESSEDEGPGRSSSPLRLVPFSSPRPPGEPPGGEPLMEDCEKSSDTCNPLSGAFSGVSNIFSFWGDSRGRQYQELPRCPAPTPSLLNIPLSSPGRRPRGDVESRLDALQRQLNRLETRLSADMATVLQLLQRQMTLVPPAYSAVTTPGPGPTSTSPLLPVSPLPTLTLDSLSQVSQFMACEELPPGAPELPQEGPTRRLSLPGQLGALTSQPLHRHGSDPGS

Row | SMILES | hERG current change (%, negative = inhibition) at 10uM [%]
1 | O=C(c1cccc(S(=O)(=O)N2CCN(c3ccccc3)CC2)c1)N1CCCCCCC1 | -33.4
2 | COc1ccc(CCNC(=O)CCC(=O)Nc2nnc(C(C)C)s2)cc1OC | 10.4
3 | COc1cccc(NC(=O)CN2CCN(CC(=O)Nc3ccccc3Cl)CC2)c1 | -61
4 | Cc1ccnc(SCC(=O)c2ccc(Br)s2)n1 | 3.59
5 | Cc1cc(C)c(S(=O)(=O)N2CCN(C(=O)c3ccc4c(c3)OCO4)CC2)c(C)c1 | -31.4
6 | CC1CCc2cc(F)cc3c(O)c(C(=O)NCC4CCCO4)c(=O)n1c23 (centres unmarked) | -13.4
7 | C/C(Cn1nnc2ccccc21)=N\OC(=O)c1ccccc1C | -63.9
8 | COc1ccc(-n2cc(-c3ccccc3)c3c(NCCCN4CCOCC4)ncnc32)cc1 | -65
9 | CCN(CC(=O)NCc1ccc(Cl)cc1)C(=O)CCC(=O)c1ccc(F)cc1 | -61.9
10 | O=C1C=C(c2ccc3ncccc3c2)C[C@@H](c2ccc(Cl)cc2)C1 | -3.34
11 | CCCc1ccc(C(=O)O/N=C(\N)c2ccccn2)cc1 | -0.642
12 | COc1cc2c(cc1OC)C(C1c3cc4c(cc3CCN1C)OCO4)OC2=O (centres unmarked) | 4.1
13 | CCOc1ccc(S(=O)(=O)N(CC)CC(=O)NCc2cccnc2)cc1 | -38
14 | O=C(NC1CCCc2ccccc21)c1cc(S(=O)(=O)N2CCOCC2)ccc1F (centres unmarked) | 6.48
15 | CCOC(=O)C1CCN(C(=O)CCNC(=O)c2cc(OC)c(OC)c(OC)c2)CC1 | 10.9
16 | COc1ccc2nc(SC(C)C(=O)NC3(C#N)CCCCC3)[nH]c2c1 (centres unmarked) | -20.1
17 | COc1ccc(CC(=O)N/N=C/c2ccc(-c3cccc(C(=O)O)c3)o2)cc1OC | 3.33
18 | Cc1csc(SCC(=O)NC23CC4CC(CC(C4)C2)C3)n1 | -20.5
19 | O=C(NCc1ccco1)NC12CC3CC(CC(C3)C1)C2 | 14.5
20 | CN(C)CCNC(=O)c1ccccc1-c1cc2ccccc2c(=O)o1 | -54.6
21 | Cc1cc(C(=O)C(=O)N(C)C)c(C)n1-c1ccc([N+](=O)[O-])cc1 | -25.7
22 | Cc1ccnc(NC(=O)CC(c2ccccc2)c2ccccc2)n1 | 30.5

Row | SMILES | hERG current change (%, negative = inhibition) at 10uM [%]
23 | CC(=O)N1CCCc2cc(S(=O)(=O)N3CCCC(C(=O)N4CCN(c5ccccc5)CC4)C3)ccc21 (centres unmarked) | -21.3
24 | COC(OC)c1ccc(C#N)c(SCc2ccccc2)n1 | 4.03
25 | O=C(N/C(=C\c1cccc([N+](=O)[O-])c1)C(=O)N1CCOCC1)c1ccco1 | 14.9
26 | CCN(CC(=O)Nc1ccc2c(c1)OCCO2)C(=O)/C=C/c1cccc(Br)c1 | -28.7
27 | CN(C)S(=O)(=O)c1ccc(NC(=O)CN2CCC(Cc3ccccc3)CC2)cc1 | -32.8
28 | COC(=O)c1ccc(N2CCN(C)CC2)c(NC(=O)c2cccs2)c1 | -8.75
29 | CCn1c(SCC(=O)N2CCN(c3ccccc3)CC2)nnc1-c1c[nH]c2ccccc12 | -53.6
30 | O=C(COc1ccc(Br)cc1)NCCCn1ccnc1 | -20.1
31 | Cn1c(=O)c2c(nc(-n3ccnc3)n2Cc2ccc([N+](=O)[O-])cc2)n(C)c1=O | -43.7
32 | CC12CC3CC(C)(C1)CC(NCc1ccncc1)(C3)C2.Cl | -58.7
33 | CCOC(=O)C1(Cc2cccc(OC)c2)CCCN(C(=O)c2cc(C)oc2C)C1 (centres unmarked) | -6.37
34 | COc1ccc(CC(=O)Nc2c(C(N)=O)oc3ccccc23)cc1OC | 11.4
35 | Cc1cnc(=O)[nH]c1SCc1ccc([N+](=O)[O-])cc1 | -70.1
36 | CCc1cc2c(NCCN3CCCCC3)ncnc2s1.Cl | -71.9
37 | Cc1cc(NN)nc(Cc2ccccc2)n1 | 10.2
38 | C=CCOc1ccccc1CN1CCC(C(=O)Nc2cccc(-c3ccn[nH]3)c2)CC1 | -33.9
39 | C=CCn1c(-c2ccc(Cl)cc2)c[nH]c1=S | 19.4
40 | CCOC(=O)c1c(C)[nH]c(C)c1S(=O)(=O)N(C)CC(=O)Nc1ccccc1OC | -60
41 | COCCn1c(SCC(=O)Nc2ccc(OC)cc2OC)nc2ccccc2c1=O | 10.5
42 | CN(C)C(CNC(=O)c1ccccc1C(F)(F)F)c1ccco1 (centres unmarked) | 7.83
43 | COC(=O)Oc1ccc(/C=N/NS(=O)(=O)c2ccccc2)cc1OC | 21.2
44 | CN(C)c1ccc(-c2nc3ccccc3n2C)cc1 | -49.9

Row | SMILES | hERG current change (%, negative = inhibition) at 10uM [%]
45 | CCOc1ccccc1NC(=O)c1ccccc1-c1nc(-c2ccccc2OC)no1 | -35.6
46 | O=C(c1cc(-c2ccccc2)nc2ccccc12)N1CCN(c2ccccn2)CC1 | -27.6
47 | COc1ccc(S(=O)(=O)N2CCC(N3CCCCC3)CC2)cc1 | -11.7
48 | CC(C)N(Cc1nccn1C)C(=O)c1cc(COc2ccc3ncccc3c2)on1 | 9.33
49 | CN1CCN(c2ccc(NC(=O)c3ccc(-c4cccc([N+](=O)[O-])c4)o3)cc2)CC1 | 5.35
50 | COc1nc(-c2ccccc2)ccc1-c1noc(-c2cccnc2)n1 | 5.15
51 | O=C(O)c1cc2cc(F)ccc2[nH]1 | 16.2
52 | O=C(Cn1nc(Cc2ccncc2)c2ccccc2c1=O)N1CCc2ccccc2C1 | -44.4
53 | Cc1ccsc1/C=C1\C(=O)NC(=S)N(C)C1=O | 15.3
54 | COc1cccc(CNCCc2ccc3c(c2)OCO3)c1OC.O=C(O)C(=O)O | -15.5
55 | CC1=C(C(=O)N2CCN(C(=O)c3ccco3)CC2)C2(CCC(C)CC2)OC1=O (centres unmarked) | -63.8
56 | CCN(CC)CCN(C(=O)c1ccc2c(c1)CCCC2)c1nc2ccc(OC)cc2s1.Cl | -5.4
57 | Cc1nc(NNC(=O)c2ccc(Cl)cc2Cl)cc(-c2ccccc2)n1 | 6.97
58 | O=C(Nc1ccc2nc(C3CC3)n(Cc3ccccc3)c(=O)c2c1)C1CC1 | -6.15
59 | COc1cccc(/C=N/NC(=O)c2[nH]c(C)c(C(=O)N/N=C/c3cccc(OC)c3O)c2C)c1O | 11.7
60 | O=C(O)C(=O)O.c1cc2c(cc1OCCNC1CCCC1)CCC2 | 0.00128
61 | O=C(CCN1C(=O)COc2ccccc21)N1CCN(c2ccccc2)CC1 | -15
62 | CCC(CC)N1CCN(CCc2ccccc2)C(CCO)C1 (centres unmarked) | -19
63 | CN(Cc1nc2ccccc2s1)C(=O)c1ccc(F)cc1 | -61
64 | O=C(COc1ccc(F)cc1)Nc1ccc(-n2cnnn2)cc1 | -49.5
65 | CC1CCN(c2ccccc2NC(=O)c2ccc(C#N)cc2F)CC1 | 5.07
66 | Cc1ccc(-n2c(N)c(C(=O)N3CCN(C)CC3)sc2=S)cc1 | -30.4

Row | SMILES | hERG current change (%, negative = inhibition) at 10uM [%]
67 | O=C(NCCCN1CCCC1=O)c1nnc(Cc2c(F)cccc2Cl)o1 | 1.34
68 | O=C(NN1C(=O)c2ccccc2NC1c1ccc([N+](=O)[O-])o1)c1ccccc1 (centres unmarked) | -9.78
69 | Cc1noc(C)c1COc1ccc(C(=O)OCC(=O)N2CC(=O)Nc3ccccc32)cc1 | 4.54
70 | O=C(NCC1CCCO1)C(c1cccs1)N(Cc1cccs1)C(=O)c1ccc(-c2ccccc2)[nH]1 (centres unmarked) | 7.78
71 | COc1cccc(-c2nn3c(-c4ccccn4)nnc3s2)c1 | -28
72 | CCOc1cc(CNCC(C)C)c(Cl)cc1OCC(=O)Nc1ccccc1 | -15.2
73 | COc1ccc(CCN(C(=O)c2ccco2)C(C(=O)NC2CCCC2)c2ccncc2)cc1OC (centres unmarked) | -55
74 | COc1cccc(C(=O)Nc2sc(C(C)C)cc2C(N)=O)c1OC | -50.5
75 | CC(OC(=O)c1ccc(NS(=O)(=O)c2ccc3[nH]c(=O)[nH]c3c2)cc1)C(N)=O (centres unmarked) | 18.1
76 | COc1ccc(OC)c(S(=O)(=O)N2CCN(CC(O)COc3ccc(C#N)cc3)CC2)c1 (centres unmarked) | -66.2
77 | COc1cccc(C(=O)CN2CCN(S(=O)(=O)c3cccc([N+](=O)[O-])c3)CC2)c1 | -9.29
78 | Cc1sc2ncnc(N3CCOCC3)c2c1C | -13.7
79 | Cc1c(C(=O)N2CCCCC2)c(S(=O)(=O)N(C)Cc2ccccc2)c(C)n1C | 2.66
80 | COc1cccc(OCC(=O)N2CCN(C)CC2)c1 | -10.1
81 | CCCN1CCN(C2CCCCC2NS(=O)(=O)c2ccccc2)CC1 (centres unmarked) | -44.7
82 | Cc1ccc2cc3cc(C(=O)NCCCN4CCCCCC4)oc3nc2c1 | -50.6
83 | O=C(O)c1ccc(Cn2cc(Cl)cn2)cc1 | 18.7
84 | O=C(CN1CCN(S(=O)(=O)c2cccc(Cl)c2)CC1)N1CCCCC1 | -24.8
85 | CCc1nc(SCc2ccccc2C#N)n[nH]1 | 13.4
86 | CC(C)/C=C/CN1CCC(Oc2ccc(C(=O)N3CCCC3)cc2)CC1 | -35.3

Source: paper PMC4336329 (PLoS ONE, 2015)
